Among the data in PubChem BioAssay (Tox21) are outcome and caspase-3/7 activation values, retold here.

Structures are written as SMILES. Unmarked numbers belong to inactive results. Calls of active or inactive are those of the source. Calls come from the whole dose curve; as a rule, active = well fitted activation curve with a large enough effect in the repeat runs; inconclusive = weak or mixed curves; inactive = flat fitted curve, though single readings scatter.
% is set by controls: 0 for no effect and ±100 for the full control effect.

A short description of this test: Caspase-3/7 induction in CHO-K1 cells by small molecules, qHTS assay (AID 1346980). Note: nearly all actives have a fitted effect of over 15% in size. To be noted: CHO-K1 caspase-3/7 induction, Caspase-Glo luminescence, 17 h; series mostly up to 92.4 µM. The source says:
National Center for Advancing Translational Sciences [NCATS]
NIH Chemical Genomics Center [NCGC]
U.S. Environmental Protection Agency [EPA]
National Institutes of Environmental Health Sciences [NIEHS]
National Toxicology Program [NTP]
Apoptosis is a process of programmed cell death and plays a central role in the development of multicellular organisms. It is a highly regulated process and induces cell death by activating caspases, which are the members of cysteine aspartic acid-specific protease (caspase) family. Caspases involved in apoptosis are classified by their mechanism of action as initiator caspases (caspase-2, -8, -9 and -10) and executioner caspases (caspase-3, -6, and -7). Inhibition of apoptosis results in number of cancers, autoimmune diseases, inflammatory diseases and viral infection. To identify small molecule compounds that induce apoptosis, a homogeneous, luminescent Caspase-Glo 3/7 assay was used. Wild type CHO-K1 cells were used to screen Tox21 libraries for identifying caspase-3/7 activity inducers.
CHO-K1 cells were dispensed at 1,500 per well in 5uL of culture medium into white solid bottom 1536-well plates (Corning Life Sciences, Corning, NY) using a Multidrop Combi (Thermo Scientific, Waltham, MA) dispenser. The assay plates were incubated at 37 C and 5% CO2 for 5hr, and then 23nL of compounds dissolved in DMSO and positive control were transferred using a Pintool station (Wako, San Diego, CA). The assay plates were incubated at 37C and 5% CO2 for 17hr. For caspase-3/7 activity read, 4uL of Caspase-Glo 3/7 reagent (Promega Corporation, Madison, WI) was added to each well of the assay plates using Flying Reagent Dispenser (FRD, Aurora Discovery, San Diego, CA) and incubated the assay plates at room temperature for 30min. The luminescence signal was quantified using a ViewLux plate reader (Perkin Elmer, Shelton, CT).
`CC1=CC(=O)CC(C)(C)C1(O)/C=C/C(C)=C\C(=O)O` (stereo not given): the call was inactive.

Take `O=C(OCCOCCO)c1ccccc1Nc1cccc(C(F)(F)F)c1`: the outcome was inactive.

As for `Cc1nc2ccccc2s1`, the call was inactive.

Turning to `CC(C)CCCCCOC(=O)CCCCC(=O)OCCCCCC(C)C`, the compound was classed as inactive.

For `O=[N+]([O-])c1cccc(S(=O)(=O)NCCNS(=O)(=O)c2cccc([N+](=O)[O-])c2)c1`, the outcome was inactive.

In the case of `O=C(CCCCCCCCC#CI)Oc1ccccc1`, the compound was classed as inactive.

As for `Brc1cc(-c2ccc(Br)c(Br)c2Br)cc(Br)c1Br`, the result was inactive.

Consider `O=C(C(=O)c1ccccc1)c1ccccc1`, for which the compound was classed as inactive.

`CC1(C)C2=CCCC(C)(C)[C@]23CC[C@H]1C3`: the result was inactive.

For `Nc1nc(Cl)nc2c1ncn2[C@@H]1O[C@H](CO)[C@@H](O)[C@@H]1F`, the compound was called inactive.

As to `CCOC(=O)N1CCC(n2c(=O)[nH]c3cc(Cl)ccc32)CC1`, the compound was classed as inactive.

Consider `CCCOCCOCCO`, for which the compound was classed as inactive.

On to `NC(=O)Cn1c(=O)cc(CCN2CCN(c3nccc4sccc34)CC2)c2ccc(F)cc21`, for which the outcome was inactive.

As to `CC1(C)C(=O)N(Br)C(=O)N1Cl`, the call was inactive.

Turning to `CCCCOC(=O)CCS`, the call was inactive.

`CCCOC(=O)c1ccc(C(=O)OCCC)nc1`: the call was inactive.

On to `O=C(O)C(Cc1cc(I)c(O)c(I)c1)c1ccccc1` (stereo not given), for which the compound was classed as inactive.

For the compound `CC1=C(C=O)C(C)(C)CCC1`, the outcome was inactive.

Regarding `O=C(CCCN1CCN(c2ccc(F)cc2)CC1)NC1c2ccccc2CSc2ccccc21` (stereo not given), the outcome was inactive.

Regarding `O=C(O)c1ccccc1NCCc1ccccc1`, the call was inactive.

On to `COc1ccc([C@@H]2Sc3ccccc3NC(=O)[C@@H]2O)cc1`, for which the result was inactive.

As for `CCCCCCCCSCCO`, the compound was classed as inactive.

With `CCCCC(=O)O[C@]1(C(=O)CO)CC[C@H]2[C@@H]3CCC4=CC(=O)CC[C@]4(C)[C@H]3[C@@H](O)C[C@@]21C`, the compound was called inactive.

For the compound `CCN(CC)CCNC(=O)c1ccc(NC(C)=O)cc1`, the compound was called inactive.

With `CCC(=O)Oc1ccc(/C(CC)=C(\CC)c2ccc(OC(=O)CC)cc2)cc1`, the call was inactive.

As to `CCCOc1ccc(S(=O)(=O)N2CCN(CC)CC2)cc1-c1nc2c(CC)n(Cc3ccccn3)nc2c(=O)[nH]1`, the result was inactive.

Turning to `CCCC(=O)O[C@]1(C(=O)COC(=O)CC)CC[C@H]2[C@@H]3CCC4=CC(=O)CC[C@]4(C)[C@H]3[C@@H](O)C[C@@]21C`, the caspase-3/7 activation is 1.2% [at 19 µM].

For `C=C(C)C(=O)OCCOC(=O)CC(C)=O`, the compound was classed as inactive.

`C=CCCCCCCCCCCCCCCCC`: the caspase-3/7 activation was 0.114% [at 8.39 µM].

In the case of `CCCc1c(OCCCOc2ccc(OCC(=O)O)cc2)ccc(C(C)=O)c1O`, the compound was called inactive.

For the compound `CC(=O)CC(c1ccc([N+](=O)[O-])cc1)c1c(O)c2ccccc2oc1=O` (stereo not given), the result was inactive.

For the compound `Cc1ccc(S)cc1`, the result was inactive.

Take `Oc1ccc(Nc2ccccc2)cc1`: the compound was called inactive.

`CC#N`: the outcome was inactive.

Regarding `ON(Cc1ccccc1)Cc1ccccc1`, the outcome was inactive.

For `CCOC(=O)C(C)Oc1ccc(Oc2nc3ccc(Cl)cc3o2)cc1` (stereo not given), the compound was classed as inactive.

For the compound `Cc1cc(O)c(C(C)C)cc1Cl`, the compound was classed as inactive.

Consider `Nc1ccc(S(=O)(=O)O)cc1`, for which the compound was classed as inactive.

In the case of `CCCCCCCC/C=C\CCCCCCCC(=O)OC(CO)CO`, the call was inactive.

For `C=CCOC(=O)/C=C\C(=O)OCC=C`, the call was inactive.
